Laboratory results taken from PubChem BioAssay AID1307 (SRMLSC, 2008).
Fewer than 10 of roughly 1,200 compounds were called active.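 The calls were made as follows: active = inhibition reaching a set limit at one or more tested concentrations; inactive = inhibition under that limit at every dose.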 A selection follows. Entries with a potency or affinity are not part of this list.

experiment: yeast RAM network inhibitors, dose response, S. cerevisiae (AID 1307);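 also: 0% = DMSO vehicle wells and 100% = 10 µM 1-NA-PP1 control; higher inhibition means more yeast growth since RAM block rescues cells from 5-FOA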; conditions: S. cerevisiae RAM network URA3 reporter, 5-FOA growth OD615, hits give high values, yeast express analog-sensitive mutant Cbk1 kinase; at 100 µM unless noted

Max inhibition, inactive:
CCCCc1ccc(-c2csc(/C(C#N)=C/c3ccc(C)o3)n2)cc1 4.24%, CCC(C)c1ccc(NC(=S)NCc2ccccc2OC)cc1 (centres undefined) 5.65%, CCCCC(=O)Nc1ccccc1C(=O)OCC(=O)c1ccc2c(c1)OCCO2 2.31% [at 0.196 µM], CCOC(=O)N1CCC(N(CCN(C)C)C(=S)Nc2cccc(SC)c2)CC1 2.41% [at 0.782 µM], CCCN(CCC)c1nc2ccccc2nc1C(C#N)C(=O)OC(C)COC (centres undefined) 2.6%, Cc1ccc(-c2ccc(C(=O)NCc3ccccc3)o2)c2ccccc12 3.65%, CC(C)Oc1cccc(C(=O)NC(=S)Nc2cccc(C(F)(F)F)c2)c1 2.41% [at 0.782 µM], O=C(CN(C(=O)CSc1nnc(COc2ccccc2)o1)c1ccc(F)cc1)NC1CCCC1 2.82%, Cc1ccccc1OCCC(=O)Nc1cccc(S(=O)(=O)Nc2ccccc2Cl)c1 2.67% [at 0.196 µM], O=S(=O)(NCCSCc1ccc(Cl)cc1Cl)c1ccc2c(c1)OCCO2 2.05% [at 12.5 µM], CCCCCOP(=O)(OCCCCC)C1(NS(=O)(=O)c2ccccc2)C=CC(=O)c2ccccc21 (centres undefined) 2.83%, COc1ccccc1OCC(=O)Nc1ccc(CSc2ccccc2)cc1C 1.56% [at 25 µM], Cc1ccc(-n2c(SCC(=O)Nc3cccc(S(=O)(=O)NC4=NCCCCC4)c3)nc3ccccc3c2=O)cc1C 11%, CC(C)=CCC/C(C)=C/Cc1c(O)ccc(C(=O)/C=C/c2ccc(O)cc2)c1O 5.39%, CCOc1ccc2nc(SCC(=O)c3ccccc3)sc2c1 3% [at 0.196 µM], COc1ccc(/C=C2\SC(=S)N(CC(=O)OCC(=O)Nc3ccc([N+](=O)[O-])cc3OC)C2=O)cc1 8.9%, C=CCc1cccc(/C=N/NC(=O)C(C)Nc2ccc(C)cc2)c1O (centres undefined) 2.46% [at 0.782 µM], CCOc1cccc(-c2csc(C3COc4ccccc4O3)n2)c1 (centres undefined) 5.04% [at 50 µM], COc1ccc2c(C)cc(SCC(=O)c3ccc4c(c3)OCO4)nc2c1 4.01%, FC(F)(F)c1nc(N2CCN(c3ccccc3)CC2)nc2c1CCCCC2 3.63%, CCOC(=O)c1c(C)[nH]c(C)c1C(=O)COC(=O)/C=C/c1ccc(Cl)cc1 2.07% [at 0.391 µM], CCSC1=N/C(=C\c2ccc(-c3ccccc3[N+](=O)[O-])o2)C(=O)S1 5.47% [at 25 µM], CC1CCCN(C(=O)C(C)Sc2nc(-c3ccccc3)cc(C(F)(F)F)n2)C1 (centres undefined) 3.6% [at 25 µM], CCc1ccc(OCC(=O)N2c3ccccc3CCc3ccccc32)cc1 2.64% [at 3.125 µM], Fc1ccc(CSc2nnc(Cc3sc(-c4ccccc4)nc3-c3ccccc3)o2)cc1 5.66%, O=C(Nc1ccccc1)C1=C[C@H](C2CCCCC2)C[C@H](OCc2ccc(CO)cc2)O1 4.12%, CCCNS(=O)(=O)c1ccc(CCC(=O)Nc2cc(Cl)ccc2Oc2ccccc2)cc1 1.73%, Cc1cccc(NC(=O)/C(C#N)=C/c2ccc(Sc3ccccc3)o2)c1C 10.5%, CC(C)Oc1ccccc1OCCCCn1cnc2ccccc2c1=O 2.35% [at 6.25 µM], Cc1ccc(-c2csc(N(CC3CCCO3)C(=O)c3ccco3)n2)cc1 (centres undefined) 1.93% [at 12.5 µM], OCCNc1nc(SCc2ccccc2)nc2sc3c(c12)CCC3 1.56% [at 3.125 µM], Cc1cc(NC(=O)CSc2nc3ccsc3c(=O)n2Cc2ccccn2)n[nH]1 2.41% [at 12.5 µM], COC(=O)c1cc2c(ccn2-c2ccc(F)cc2)n1Cc1ccc(OC)cc1 5.52% [at 50 µM], CCC1(C)CC(CCNS(=O)(=O)c2ccc(C)cc2)(c2ccc(C)cc2)CCO1 (centres undefined) 3.04%, Cn1c(N=Nc2ccc(N3CCOCC3)cc2)[n+](C)c2ccccc21 25%, Cc1ccc(SCCNC(=S)Nc2ccc(C)c(C)c2)cc1 4.41% [at 12.5 µM], Brc1ccc(CSc2nnc(Cc3c[nH]c4ccccc34)o2)cc1 3.66%, CCOCCOC(=O)C(C)Oc1ccc(Oc2nc(Cl)ccc2Cl)cc1 (centres undefined) 2.21% [at 25 µM], CCOc1nc(-c2ccccc2)ccc1-c1noc(COc2ccccc2)n1 3.61% [at 50 µM], Cc1ccccc1OCC(=O)OCC(=O)c1ccc(OCc2ccccc2)cc1 4.85% [at 50 µM], COc1ccccc1C(NC(=O)C1CCCCC1)c1c(O)ccc2ccccc12 (centres undefined) 5.27%, CCCCC1(Cc2cccc([N+](=O)[O-])c2)C(=O)N(c2ccccc2)N(c2ccccc2)C1=O 4.01% [at 50 µM], O=C(COC(=O)CCCNC(=O)c1ccc(Cl)cc1)Nc1cc(Cl)c(Cl)cc1Cl 3.97% [at 50 µM], COc1ccc(C(=O)/C=C/Nc2ccc(S(=O)(=O)Nc3ncccn3)cc2)cc1 7.67%, CCCCOc1ccc(S(=O)(=O)Nc2cc(OC)ccc2OC)cc1 3.71% [at 25 µM], COc1cc2c(=O)n(Cc3ccco3)c(=O)n(CC(=O)c3ccc(Br)cc3)c2cc1OC 3.72% [at 0.196 µM], Cc1ccc(SCC(=O)Nc2ccc(F)cc2[N+](=O)[O-])cc1C 2.24%, COc1cc(/C=N/Nc2ccc(Cl)cc2)ccc1OC(=O)c1cccs1 2.6% [at 0.391 µM], COc1ccc(-c2nc(-c3ccc(O)cc3O)cs2)cc1OC 5.02% [at 3.125 µM], CCOC(=O)c1cc(C#N)c(Oc2cccc(C(F)(F)F)c2)nc1-c1ccccc1 2.36%, CC(=O)Nc1ccc(-c2cc(-c3ccc(NC(C)=O)cc3)nc(-c3ccc(NC(C)=O)cc3)n2)cc1 13.5%, COc1ccc(C(=O)NNC(=O)C(Cc2ccc(O)cc2)NC(=O)c2ccccc2NC(=O)c2ccc(OC)cc2)cc1 (centres undefined) 3.19%, COC(=O)[C@H](Cc1ccccc1)NC(=O)[C@@]1(C)C[C@@H]1[C@@H](NC(=O)OCc1ccccc1)c1ccccc1 5.9%, O=C(CCC(=O)c1ccc(Oc2ccccc2)cc1)Nc1cccc(Cl)c1Cl 3.23% [at 25 µM], COc1cccc(/C=C(/C(=O)OCC(=O)NC2CCCC(C)C2C)c2ccccc2)c1 (centres undefined) 7.65% [at 50 µM], Cc1ccc(C(=O)C(OC(=O)CCC(=O)Nc2cccc(C)c2)c2ccccc2)cc1 (centres undefined) 5.19%, CCOC(=O)c1ccc(COC(=O)c2ccc3c(c2)-c2ccccc2C3=O)cc1 5.23% [at 25 µM], CCOC(=O)C1CCN(S(=O)(=O)C(F)(F)c2nc3ccccc3s2)CC1 2.1% [at 0.391 µM], Clc1ccc(-c2nnc(CSc3nnc(-c4cccs4)o3)o2)cc1 2.52% [at 3.125 µM], CCSC1=N/C(=C/c2ccsc2)C(=O)N1c1ccccc1 3.18%, CCCNC(=O)c1ccccc1NC(=O)c1ccc(CSc2ccccc2)cc1 5.46% [at 50 µM], Cc1ccc(C2=NN(Cc3nnc(-c4ccccc4)o3)C(=O)SC2)cc1 3.29%, O=C(NCc1ccccc1)c1ccc(S(=O)(=O)N2CCCc3ccccc32)cc1 2.24%, O=[N+]([O-])c1ccc(N/N=C/c2sc(N3CCOCC3)nc2-c2ccccc2)c(S(=O)(=O)Nc2ccc(Cl)cc2)c1 8.74%, CN(C)S(=O)(=O)c1ccc2[nH]cc(/C=C/c3nc4ccccc4c(=O)n3-c3ccccc3)c2c1 10.9%, CN(C)c1nc(SCCOC(=O)COc2ccc(Cl)cc2Cl)nc(N(C)C)n1 1.44% [at 0.782 µM], O=C(c1cccs1)n1nc(-c2ccc(Cl)cc2)nc1NCc1ccco1 2.48%, O=C(C(Sc1ccccc1)c1ccccc1)N1CCN(c2ccccc2)CC1 (centres undefined) 2.99% [at 3.125 µM], CCOC(=O)c1c(NC(=S)Nc2ccc(OC)cc2)sc2c1CCCCC2 3.37% [at 1.563 µM], O=C(/C=C/c1ccc(-c2ccccc2)o1)c1ccccc1 5.06%, O=C(Cn1cc(C(=O)c2ccco2)c2ccccc21)NC1CCCCC1 3.76% [at 0.391 µM], O=C1CCC(/C=C/c2ccccc2)=NN1Cc1ccc(Cl)c(Cl)c1 3.06%, C=CCO/N=C(/C)c1c(O)c(CC)c(-c2ccccc2)n(-c2ccccc2)c1=O 2.56% [at 0.391 µM], CCOC(=O)c1cccc(NC(=O)CSc2nnc(COc3ccccc3C)o2)c1 2.04% [at 50 µM], Cc1c(NC(=S)NC(=O)Cc2ccccc2)cccc1C(=O)O 2.43% [at 0.196 µM], COc1cc(NC(=O)c2ccc3c(c2)OCO3)c2ncccc2c1 4.22%, C/C(=N\OC(=O)c1ccc(OC(C)C)cc1)c1ccc(C)c(C)c1 3.12%, Cc1ccc(N(CCCCN2C(=O)c3ccccc3C2=O)C(=O)c2cccs2)cc1 4.25%, Cc1ccc(S(=O)(=O)N2c3cc(C)ccc3OCC2C(C)(C)C)cc1 (centres undefined) 3.04%
